Test [1] deals with Paired box protein Pax-6 (Homo sapiens) (UniProt P26367). The test can be described thus: ATG_Pax6_CIS: Attagene CIS-FACTORIAL HepG2 Assay for human Paired Box 6 (PAX6) (AID 2282956). The settings on record: HepG2 CIS-FACTORIAL PAX6 reporter transcription, RNA readout; actives raise or lower the signal. In a few lines: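 HepG2 cells transiently transfected with cis-promoter-driven multiplexed reporter units sensing endogenous transcription factor activity; 24 h chemical exposure. Reporter mRNA quantified by RT-PCR, 6-FAM labelling, HpaI digestion and capillary electrophoresis; bidirectional fit versus DMSO baseline.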

Test [2] can be described thus: ATG_PXRE_CIS: Attagene CIS-FACTORIAL HepG2 Assay for human Pregnane X Receptor Element (PXRE) (AID 2282957). The settings on record: HepG2 Attagene CIS-FACTORIAL PXRE reporter, mRNA; actives raise or lower the signal. In a few lines: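 Transfect HepG2 with MRTUs (cis promoter elements); dose chemical, incubate 24 h; isolate RNA, RT with oligo(dT), PCR, 6-FAM label, HpaI cut, CE. Gain/loss fit vs DMSO.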

Test [3] in a line: ATG_PPRE_CIS: Attagene CIS-FACTORIAL HepG2 Assay for human Peroxisome Proliferator-activated Response Element (PPRE) (AID 2282958). The settings on record: HepG2 PPRE cis-element reporter, Attagene transcription factor profiling; actives raise or lower the signal. In a few lines: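 In this cell-based multiplex, a PPRE cis element drives a reporter sequence in transiently transfected HepG2 cells. Following 24 h treatment, labeled cDNA amplicons are sized and quantified by capillary electrophoresis, with DMSO defining baseline.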

Test [4] can be described thus: ATG_RORE_CIS: Attagene CIS-FACTORIAL HepG2 Assay for human RAR-related Orphan Receptor Element (RORE) (AID 2282959). Particulars: HepG2 Attagene cis-factorial RORE reporter, mRNA; actives raise or lower the signal. In outline:
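Endogenous factor activity at a cis response element is read as reporter transcript levels in HepG2 cells, 24 h post-dose. Transcripts are quantified by RT-PCR with capillary electrophoresis, and data fitted in both directions against DMSO.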

In test [5] the target is Transcription factor Sp1 (Homo sapiens) (UniProt P08047). Description: ATG_Sp1_CIS: Attagene CIS-FACTORIAL HepG2 Assay for human Specificity Protein 1 (Sp1) (AID 2282961). Particulars: HepG2 Sp1 cis-reporter transcription, actives raise or lower the signal. In outline: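 Cells: HepG2, transiently transfected with cis-regulated multiplexed reporters. Exposure: 24 h. Detection: reporter transcripts amplified, fluorescently labeled, restriction-digested and sized by capillary electrophoresis. Analysis: bidirectional fit relative to DMSO.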

Test [6] is described as follows: ATG_SREBP_CIS: Attagene CIS-FACTORIAL HepG2 Assay for human Sterol Regulatory Element Binding (SREBP) (AID 2282962). The settings on record: HepG2 Attagene cis-factorial SREBP reporter, mRNA; actives raise or lower the signal. In a few lines:
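HepG2 cells transiently transfected with multiplexed cis-promoter reporter units sensing endogenous transcription factors; reporter mRNA measured 24 h after dosing by RT-PCR, 6-FAM labeling, HpaI digestion and capillary electrophoresis. Bidirectional fit versus DMSO.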

Test [7] addresses Signal transducer and activator of transcription 3 (Homo sapiens) (UniProt P40763). The test can be described thus: ATG_STAT3_CIS: Attagene CIS-FACTORIAL HepG2 Assay for human Signal Transducer and Activator of Transcription 3 (STAT3) (AID 2282963). The settings on record: HepG2, Attagene cis-factorial STAT3 reporter transcription; actives raise or lower the signal. In outline:
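After a 24 h compound incubation, total RNA from MRTU-transfected HepG2 cells was converted to cDNA and reporter sequences PCR-amplified, labelled and profiled by capillary electrophoresis. Gain and loss of signal were referenced to DMSO.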

Test [8] in a line: ATG_TA_CIS: Attagene CIS-FACTORIAL HepG2 Assay for human TA Basal Promoter (AID 2282964). Particulars: HepG2 Attagene CIS-factorial TA basal promoter reporter; actives raise or lower the signal. In outline: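 Steps: transfect HepG2 with MRTUs; dose 24 h; isolate RNA, DNase-treat, reverse-transcribe; PCR and FAM-label reporter cDNA; digest with HpaI 2h at 37 C; run capillary electrophoresis. Activity fitted both directions against DMSO.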

A short description of test [9]: ATG_TCF_b_cat_CIS: Attagene CIS-FACTORIAL HepG2 Assay for human T-Cell-Factor with beta-catenin (TCF/b-cat) (AID 2282965). The settings on record: HepG2 TCF/beta-catenin cis-reporter transcription, actives raise or lower the signal. In a few lines:
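Measured: reporter mRNA in HepG2 transiently transfected with cis-promoter reporter units, 24 h after chemical addition. Fitting was bidirectional, DMSO as negative control.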

Test [10] in a line: ATG_TAL_CIS: Attagene CIS-FACTORIAL HepG2 Assay for human TAL Basal Promoter (AID 2282966).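 Also: background control endpoint measuring basal TAL promoter reporter mRNA not a specific factor.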 The settings on record: HepG2 Attagene cis-factorial TAL promoter reporter; actives raise or lower the signal. In outline:
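Fluorescence of labelled reporter cDNA fragments, resolved by capillary electrophoresis, gave the readout. Human HepG2 liver cells carried transiently transfected cis-element reporter units and were treated for 24 hours; activity was fitted bidirectionally against DMSO.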

Test [11] can be described thus: ATG_TGFb_CIS: Attagene CIS-FACTORIAL HepG2 Assay for human Transforming Growth Factor (TGF) (AID 2282967). The settings on record: HepG2 Attagene CIS TGFb reporter, mRNA transcription; actives raise or lower the signal. In a few lines: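 Cells were dosed for 24 hours, after which total RNA was reverse-transcribed and reporter sequences amplified, labeled and sized by capillary electrophoresis. Activity was fitted in both directions against DMSO.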

Test [12] in a line: ATG_VDRE_CIS: Attagene CIS-FACTORIAL HepG2 Assay for human Vitamin D Receptor Element (VDRE) (AID 2282968). Particulars: HepG2 VDRE cis-reporter transcription, actives raise or lower the signal. In outline:
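In transiently transfected HepG2 liver cells, gain or loss of reporter mRNA after 24 h exposure is scored relative to DMSO, using fluorescence detection by capillary electrophoresis of RT-PCR products.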

The target of test [13] is Nuclear receptor subfamily 1 group I member 3 (Homo sapiens) (UniProt Q14994). The test can be described thus: ATG_CAR_TRANS: Attagene TRANS-FACTORIAL HepG2 Assay for human Constitutive Androstane Receptor (CAR) (AID 2282969; active = hit-call score of the fitted dose curve at least 0.9, where 1 is the maximum;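 also: activators raise reporter mRNA above DMSO so AC50 marks induction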). The settings on record: HepG2 Attagene TRANS-FACTORIAL CAR reporter. In a few lines:
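Readout is reporter mRNA induction, quantified by fluorescent primer extension and capillary electrophoresis after RT-PCR. Cells were HepG2 transiently carrying chimeric NR-Gal4 constructs with GAL4-UAS reporters, treated for 24 h; activity scored upward from DMSO.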

Test [14] concerns the target X-box-binding protein 1 (Homo sapiens) (UniProt P17861). The test can be described thus: ATG_Xbp1_CIS: Attagene CIS-FACTORIAL HepG2 Assay for human X-box Binding Protein 1 (XBP1) (AID 2282972). Particulars: HepG2 XBP1 cis-element reporter, Attagene multiplex; actives raise or lower the signal. In a few lines:
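HepG2 cells transiently transfected with multiple cis-element reporter units report endogenous TF activity; 24 h exposure, then reporter mRNA measured by RT-PCR, 6-FAM labelling, HpaI digestion and capillary electrophoresis. Bidirectional fitting versus DMSO.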

Test [15] can be described thus: ATG_Sox_CIS: Attagene CIS-FACTORIAL HepG2 Assay for human SRY-box transcription factor (SOX) (AID 2282960). Particulars: HepG2 Attagene cis-factorial SOX reporter, mRNA; actives raise or lower the signal. In a few lines: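 Measures mRNA induction of a SOX1-associated reporter in HepG2 after 24 h dosing. Fluorescently labelled RT-PCR fragments are separated by capillary electrophoresis, and gain or loss relative to DMSO control is fitted.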

A short description of test [16]: ATG_GAL4_TRANS: Attagene TRANS-FACTORIAL HepG2 Assay for GAL4 (Internal Marker) (AID 2282976; active = hit-call score of the fitted dose curve at least 0.9, where 1 is the maximum). Particulars: HepG2 Attagene TRANS GAL4 internal marker reporter. In outline:
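First, HepG2 cells were transfected with reporter units under GAL4-UAS control. Next, they were treated with chemical for 24 h. Finally, RNA was reverse-transcribed, PCR-amplified, FAM-labelled and resolved by capillary electrophoresis, with induction scored against DMSO.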

In test [17] the target is Steroid hormone receptor ERR1 (Homo sapiens) (UniProt P11474). The test can be described thus: ATG_ERRa_TRANS: Attagene TRANS-FACTORIAL HepG2 Assay for human Estrogen-Related Receptor alpha (ERRa) (AID 2282971; active = hit-call score of the fitted dose curve at least 0.9, where 1 is the maximum). The settings on record: HepG2 Attagene TRANS reporter, ERRa transactivation. In outline: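 Reporter transcript induction was quantified by RT-PCR and capillary electrophoresis of FAM-labelled, HpaI-cut products after 24 h treatment of HepG2 cells carrying transiently transfected GAL4-UAS reporter units and an exogenous ERRa-Gal4 fusion; activity scored as increase over DMSO.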

A short description of test [18]: ATG_M_19_TRANS: Attagene TRANS-FACTORIAL HepG2 Assay for M19 Transcription Factor (Internal Marker) (AID 2282974; active = hit-call score of the fitted dose curve at least 0.9, where 1 is the maximum). Particulars: HepG2 Attagene TRANS-FACTORIAL M19 internal marker reporter. In outline:
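Reporter mRNA induction was measured in transfected HepG2 cells 24 h after dosing. Endpoint fitted upward relative to DMSO and serves as a background control within the multiplexed TRANS panel.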

For test [19], the target named is Estrogen-related receptor gamma (Homo sapiens) (UniProt P62508). The test can be described thus: ATG_ERRg_TRANS: Attagene TRANS-FACTORIAL HepG2 Assay for human Estrogen-Related Receptor gamma (ERRg) (AID 2282977; active = hit-call score of the fitted dose curve at least 0.9, where 1 is the maximum;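 also: hits increase reporter signal over DMSO so potencies reflect activators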). Particulars: HepG2 Attagene TRANS reporter, ERRg transactivation. In outline: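 HepG2 cells transiently transfected with multiplexed GAL4-UAS reporter units and chimeric NR-Gal4 constructs were exposed to test chemicals for 24 h. Reporter mRNA was measured by RT-PCR, 6-FAM primer extension, HpaI digestion and capillary electrophoresis; gain-of-signal versus DMSO.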

Each structure is given as a SMILES string. Records with an inconclusive call do not appear. Active and inactive are the calls of the source. The calls were made as follows, unless noted: active = hit-call score of the fitted dose curve at least 0.9, where 1 is the maximum; inactive = score below 0.9.

Sequence of Paired box protein Pax-6 (Homo sapiens) (P26367 whole entry, looked up): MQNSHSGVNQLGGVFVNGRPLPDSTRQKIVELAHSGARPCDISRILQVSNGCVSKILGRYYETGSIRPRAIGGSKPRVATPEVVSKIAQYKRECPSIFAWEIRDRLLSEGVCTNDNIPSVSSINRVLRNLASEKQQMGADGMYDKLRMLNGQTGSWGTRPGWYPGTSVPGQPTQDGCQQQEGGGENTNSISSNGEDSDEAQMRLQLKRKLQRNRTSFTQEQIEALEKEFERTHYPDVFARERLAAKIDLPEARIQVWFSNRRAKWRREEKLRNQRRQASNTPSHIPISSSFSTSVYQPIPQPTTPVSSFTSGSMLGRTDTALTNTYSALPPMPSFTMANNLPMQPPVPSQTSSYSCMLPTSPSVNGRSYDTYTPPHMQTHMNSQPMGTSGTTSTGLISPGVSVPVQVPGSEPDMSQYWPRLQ
Sequence of Transcription factor Sp1 (Homo sapiens) (P08047 whole entry, looked up): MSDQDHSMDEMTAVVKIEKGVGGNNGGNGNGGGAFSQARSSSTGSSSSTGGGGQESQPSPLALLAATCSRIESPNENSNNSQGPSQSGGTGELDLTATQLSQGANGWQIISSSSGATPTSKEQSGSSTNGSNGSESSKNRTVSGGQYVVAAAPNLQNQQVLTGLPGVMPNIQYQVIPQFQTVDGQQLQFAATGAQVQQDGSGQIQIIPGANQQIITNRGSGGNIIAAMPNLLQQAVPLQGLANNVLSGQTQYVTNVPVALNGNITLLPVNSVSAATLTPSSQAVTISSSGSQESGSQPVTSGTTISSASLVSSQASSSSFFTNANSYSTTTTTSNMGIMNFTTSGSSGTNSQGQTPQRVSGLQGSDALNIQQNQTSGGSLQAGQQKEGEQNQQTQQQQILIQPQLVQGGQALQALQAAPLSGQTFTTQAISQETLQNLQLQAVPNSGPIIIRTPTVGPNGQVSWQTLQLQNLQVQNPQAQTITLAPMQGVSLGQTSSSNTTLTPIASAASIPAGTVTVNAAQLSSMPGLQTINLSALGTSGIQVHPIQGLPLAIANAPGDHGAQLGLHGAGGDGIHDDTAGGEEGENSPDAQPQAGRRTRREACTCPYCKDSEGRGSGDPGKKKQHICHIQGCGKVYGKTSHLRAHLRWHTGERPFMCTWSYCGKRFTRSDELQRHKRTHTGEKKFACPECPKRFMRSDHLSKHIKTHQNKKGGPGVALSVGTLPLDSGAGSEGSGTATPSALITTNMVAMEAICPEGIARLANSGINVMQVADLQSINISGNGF
Sequence of X-box-binding protein 1 (Homo sapiens) (P17861 whole entry, looked up): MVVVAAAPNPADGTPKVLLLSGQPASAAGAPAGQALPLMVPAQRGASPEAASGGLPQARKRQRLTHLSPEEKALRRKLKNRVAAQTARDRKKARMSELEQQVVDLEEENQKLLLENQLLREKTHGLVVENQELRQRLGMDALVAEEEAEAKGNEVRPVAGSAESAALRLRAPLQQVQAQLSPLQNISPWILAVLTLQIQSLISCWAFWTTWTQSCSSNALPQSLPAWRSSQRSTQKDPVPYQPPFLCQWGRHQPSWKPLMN
Sequence of Nuclear receptor subfamily 1 group I member 3 (Homo sapiens) (Q14994 whole entry, looked up, the tested form may be a part): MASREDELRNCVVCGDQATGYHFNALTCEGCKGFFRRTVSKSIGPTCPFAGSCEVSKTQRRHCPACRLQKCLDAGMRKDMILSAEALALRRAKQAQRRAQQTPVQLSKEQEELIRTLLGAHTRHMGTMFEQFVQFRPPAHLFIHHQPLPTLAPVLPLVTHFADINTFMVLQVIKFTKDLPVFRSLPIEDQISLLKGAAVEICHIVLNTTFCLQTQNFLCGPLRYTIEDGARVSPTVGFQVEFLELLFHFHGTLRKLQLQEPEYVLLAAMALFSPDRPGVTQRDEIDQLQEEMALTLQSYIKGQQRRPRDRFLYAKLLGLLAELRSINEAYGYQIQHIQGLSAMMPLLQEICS
Sequence of Signal transducer and activator of transcription 3 (Homo sapiens) (P40763 whole entry, looked up): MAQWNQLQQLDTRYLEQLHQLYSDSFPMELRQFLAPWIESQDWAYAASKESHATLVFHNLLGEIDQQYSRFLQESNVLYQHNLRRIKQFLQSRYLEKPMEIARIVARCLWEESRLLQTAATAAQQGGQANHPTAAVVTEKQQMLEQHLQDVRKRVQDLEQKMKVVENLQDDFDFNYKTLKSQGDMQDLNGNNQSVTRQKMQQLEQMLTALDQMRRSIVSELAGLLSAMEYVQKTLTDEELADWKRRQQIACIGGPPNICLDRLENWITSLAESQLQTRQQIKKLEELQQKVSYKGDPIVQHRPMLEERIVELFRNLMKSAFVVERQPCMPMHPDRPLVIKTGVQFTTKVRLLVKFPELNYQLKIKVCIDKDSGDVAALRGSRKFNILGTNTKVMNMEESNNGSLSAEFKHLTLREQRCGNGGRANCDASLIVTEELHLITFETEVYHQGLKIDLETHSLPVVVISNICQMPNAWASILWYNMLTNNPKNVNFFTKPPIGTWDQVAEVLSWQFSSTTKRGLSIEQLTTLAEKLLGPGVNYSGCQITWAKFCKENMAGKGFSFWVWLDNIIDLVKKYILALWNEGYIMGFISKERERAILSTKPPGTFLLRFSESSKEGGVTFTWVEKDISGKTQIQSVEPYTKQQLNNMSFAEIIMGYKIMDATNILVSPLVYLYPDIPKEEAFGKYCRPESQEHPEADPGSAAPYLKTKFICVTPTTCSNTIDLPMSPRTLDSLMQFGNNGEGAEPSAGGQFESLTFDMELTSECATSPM
Sequence of Steroid hormone receptor ERR1 (Homo sapiens) (P11474 whole entry, looked up, the tested form may be a part): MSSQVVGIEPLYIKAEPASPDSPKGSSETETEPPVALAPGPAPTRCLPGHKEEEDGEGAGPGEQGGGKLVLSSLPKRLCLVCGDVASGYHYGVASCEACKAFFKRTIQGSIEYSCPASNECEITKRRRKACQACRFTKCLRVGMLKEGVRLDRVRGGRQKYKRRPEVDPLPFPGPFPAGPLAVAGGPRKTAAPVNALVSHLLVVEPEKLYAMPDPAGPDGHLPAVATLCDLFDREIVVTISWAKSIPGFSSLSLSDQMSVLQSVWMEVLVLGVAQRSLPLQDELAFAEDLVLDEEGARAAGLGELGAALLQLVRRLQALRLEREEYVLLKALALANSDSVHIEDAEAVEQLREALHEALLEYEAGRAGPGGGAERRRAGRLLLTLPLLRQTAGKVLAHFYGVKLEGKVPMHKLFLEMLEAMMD
Sequence of Estrogen-related receptor gamma (Homo sapiens) (P62508 whole entry, looked up, the tested form may be a part): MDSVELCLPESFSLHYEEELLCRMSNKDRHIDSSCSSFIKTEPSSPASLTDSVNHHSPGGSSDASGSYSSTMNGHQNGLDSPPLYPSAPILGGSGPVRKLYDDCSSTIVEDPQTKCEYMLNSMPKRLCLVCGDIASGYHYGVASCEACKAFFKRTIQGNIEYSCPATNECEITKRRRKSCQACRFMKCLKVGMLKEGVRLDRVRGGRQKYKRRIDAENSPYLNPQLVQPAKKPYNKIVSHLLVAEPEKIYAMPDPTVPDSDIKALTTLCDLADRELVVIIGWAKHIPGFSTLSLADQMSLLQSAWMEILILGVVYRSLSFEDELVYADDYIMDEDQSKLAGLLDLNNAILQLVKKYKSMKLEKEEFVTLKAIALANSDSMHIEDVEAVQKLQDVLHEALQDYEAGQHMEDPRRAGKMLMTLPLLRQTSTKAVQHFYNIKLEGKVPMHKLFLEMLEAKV

On to `O=c1n(CC2CO2)c(=O)n(CC2CO2)c(=O)n1CC1CO1` (stereo unspecified), for which the half-maximal activity concentration (AC50) was 59.6 µM (active) in [1]; 21.3 µM (active) in test [2]; 65.3 µM (active) in test [4]; 17.1 µM (active) in [5]; 100 µM (active) in [12]. For the same molecule, the molecule was classed as inactive in test [3], in test [6], in test [7], in test [8], in test [9] and in test [10]. Further, the call in test [11] and in test [13] was inactive.

As to `CCCCCCCCCCCCCCCO`, the molecule was classed as inactive in test [1], in test [2], in test [3], in test [4], in test [5] and in test [6]. The molecule was called inactive in test [7], in test [8], in test [9], in [10], in [11] and in test [12]. Besides, the result in test [14] was inactive.

For the molecule `O=P(OC(CCl)CCl)(OC(CCl)CCl)OC(CCl)CCl`, the AC50 in test [1] is 46.9 µM (active); in test [2] it was 0.371 µM (active); in [6], 24.4 µM (active); in test [7], 188 µM (active); in [9] it was 100 µM (active); in test [12] it was 3.53 µM (active). Moreover, the AC50 in test [14] is 100 µM (active). The outcome in test [3], in test [15], in test [5], in [8], in [10] and in test [11] was inactive. For the same molecule, the molecule was called inactive in [16].

On to `CCCCC(CC)COC(=O)c1ccc(C(=O)OCC(CC)CCCC)cc1` (stereo unspecified), for which the result in test [1], in test [3], in test [4], in [15], in test [5] and in test [6] was inactive. Also, the outcome in test [7], in test [8], in test [9], in test [10], in test [11] and in [17] was inactive. In addition, the molecule was called inactive in test [16]. Moreover, in test [2], the AC50 is 63 µM (active).

As for `CNS(=O)(=O)c1cc(C(=O)N2CCC(CCN3C4CCC3CC(n3c(C)nc5ccccc53)C4)(c3cccc(F)c3)CC2)c(Cl)cc1F` (stereo unspecified), the molecule was classed as inactive in [1], in test [4], in [5], in test [7], in test [8] and in test [10]. Moreover, the call in test [11], in test [18] and in [16] was inactive. For the same molecule, the AC50 was 1.08 µM (active) in test [2]; 3.63 µM (active) in [3]; 3.32 µM (active) in test [6]; 7.52 µM (active) in test [9]; 5.14 µM (active) in [12].

`CN(C)c1ccc(Cc2ccc(N(C)C)cc2)cc1`: the outcome in test [1], in [4], in [7], in [8], in test [9] and in [10] was inactive. The molecule was called inactive in test [17], in test [14] and in test [19]. In addition, the AC50 in test [2] was 26.6 µM (active); in [3], 36.7 µM (active); in [5], 100 µM (active); in test [6], 43.4 µM (active); in test [11], 130 µM (active); in test [12], 25.8 µM (active).

As to `Cc1ccc(C)c(O)c1`, the call in test [1], in [2], in test [3], in test [4], in test [5] and in test [6] was inactive. For the same molecule, the result in [7], in [8], in test [9], in test [10], in test [11] and in test [12] was inactive. The molecule was classed as inactive in test [13].

`O=C(O)CCN(C1(C(=O)NO)CCCC1)S(=O)(=O)c1ccc(Oc2ccc(F)cc2)cc1`: the result in test [1], in test [2], in [3], in [15], in [5] and in [6] was inactive. The molecule was called inactive in test [7], in [8], in test [9], in test [10], in test [11] and in test [12]. For the same molecule, the outcome in [13], in test [14] and in test [18] was inactive.

In general, AC50 refers to the concentration giving half of the maximal activity seen.

(Values after PubChem BioAssay (EPA / NIEHS).)
